For 69 sequences, z-score results are on record in PubChem BioAssay AID1508600 (Functional Genomics Laboratory (NCATS/FGL), 2020).

Screen size: about 53,000 sequences; about 3,700 (7%) were called active. Many of the other results were omitted from the sample, so actives are more common in it than they were. Values without a mark were called inactive.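 The calls were made as follows: active = gene knockdowns whose robust z-score for IL-1 alpha signal is at least 2 or at most -2, so actives lie on both sides; inactive = the rest.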

This experiment is described as follows: Components of the Cytosolic LPS Sensing Pathway: Gene Identification via Genome-wide siRNA Screen.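 Also: robust z of the log signal after scaling to non-targeting control siRNA wells of the plate.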 The note with it: RAW264.7 macrophages, IL-1a HTRF, actives lie on both sides, screened at 100 nM (by protocol), cells primed 5 h with Pam3CSK4 first. The essentials: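 Mouse macrophage line RAW264.7 is transfected with siRNA (100 nM final), grown 48h, primed with TLR ligand Pam3CSK4 5 h and given intracellular LipidA 24 h. IL-1a in supernatant is read by HTRF and viability by luminescence.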
(In TR-FRET formats the signal depends on donor and acceptor labels being close together.)
Regarding GCGAUUGUCCAAGAAUUCCTT against Crcp, the z-score is 0.822.
Regarding GGGAGUUAUGUUGGUAUCATT against 1700029F12Rik, the z-score is -1.38.
With CCACAUAUAUCAACAAGCUTT against Olfr916 the figure was -0.257.
On to GGCUGGGAAUUUUACAGUATT against Gpr3, for which the z-score was 3.98 (active).
With GCUUACAGCACAACAACAUTT against Ubap1, the z-score was -0.00967.
With GGGCAAAUGUAAAAAGACUTT against Fst the figure was 1.28.
In the case of GGAACAGGAGAAUGACAUCTT against D5Ertd579e it was -1.25; in that of GGUUGCCAAUGACACUCGGTT against Trak2, -0.342; in that of GCCAACCUGAAACCAUCUATT against Ptprg, 0.0567.
In the case of GGCUGAACAAGAGAAACCATT against Ppdpf it was -2.49 (active).
Regarding GGUGAAGUCACUAAUCUUUTT against Prpf19, the z-score was 1.12.
With GGUUAAAAAUGCCAUUAGATT against Olfr1233, the z-score is 0.133.
In the case of CCAGGUGUAACAAAAAAGATT against Dtl it was 1.09; in that of CCACAAAGGAAUUCAUGAGTT against Dhx16, -1.41; in that of GGACAAUUGCCUUUUGACATT against Thbs3, 0.146.
GGCUUUUGAAAAGUUCACATT against Rnf32: the z-score is -2.05 (active).
In the case of GCCUACAAUCGAGACAGUUTT against Sgca it was 1.15.
Turning to GCAUAAAAAACGAAUAGAGTT against Smc1b, the z-score was -0.432.
On to GGAGCGAGUAGACAUUCUGTT against Rdh13, for which the z-score is 1.72.
For GCCUUACUUCGGAGUGCUATT against Olfr606, the z-score was -4.78 (active).
In the case of GCUCAGCAAUACUUCCUACTT against Itgal it was -0.188; in that of GGAUCUUCUACACAGUAAATT against Ppp2r3d, -0.0431.
In the case of GGUCUGGAAAACCAGCUUATT against D630039A03Rik it was 1.04; in that of GGAUCAAUGAUACAACUGATT against Il1r1, -0.976.
On to GGCGAAGGAGAAGAAUUAATT against Rhox5, for which the z-score was 0.352.
With GCAUAAACUUUAGGCAUGGTT against Alg13 the figure was -0.123; with GGACCUGUCUUCAUUGGAGTT against Ngb, 0.981; with GCUUUGAGCAGCUAGGUUATT against Tpcn2, 3.78 (active).
Turning to GGUUCUGGAAAGUUCUCUGTT against Sorcs2, the z-score is -0.0101.
As to GCUGGCUGUUGGAUAAGUGTT against Olfr1112, the z-score is 2.45 (active).
As for GCUAGAGGAGUUUCUAAACTT against Clu, the z-score is 0.0975.
As for GGAGUAUGAUUCAGAAAUGTT against Scn11a, the z-score was -0.607.
In the case of GGGAUGGAGAAUCAAGAUATT against Tmem117 it was -1.9; in that of GGUGGACUACUCACGAUUCTT against Kcnj4, 0.867.
Turning to GGGACUAUUCCUCCAGAGUTT against Cast, the z-score is -0.439.
Consider CCCUAAUAAAUUCCAAAUCTT against H2-Ke6, for which the z-score is 1.81.
With GGAUCUAUAAGGACUACAUTT against Bmp7 the figure was 4.01 (active); with GGCCCAACGACAUUUAUGUTT against Pop7, -1.38; with ACAAAGAAGCGAUUUCUAUTT against Wtip, 1.32.
With GGGUAUAUUUGGAACUACGTT against Ppa1 the figure was -1.2; with GGCUCAGAUUGAUAGGAUATT against Gmfg, 0.103.
In the case of GGAUAUUCCUGGACUGACATT against Rps6 it was -0.996; in that of GGAAGAGGAGGUGACAUACTT against Exd1, -1.15; in that of GCACUUCCCUCCCUAUGCATT against Cep20, -2.11 (active).
For the sequence GGAACAAGAACAAGUUGAGTT against Spa17, the z-score was 0.389.
Regarding GGCAGACAACGUGUCACCUTT against Aldh1a3, the z-score was -0.883.
In the case of GGAUGGACUUCGUCAUGAATT against Cplx2, the z-score is 0.55.
In the case of GGACCGCUUCAACAGUAUGTT against Tcfl5 it was -0.525.
Take GGAAAAUCAACAGCAUCAATT against Olfr661: the z-score is -0.642.
As to GGAGAGUCUCCAGACUUUGTT against Med29, the z-score was -0.521.
Regarding CCGUUAGAGCUGUUAUUUUTT against Olfr556, the z-score is 0.959.
With GCGAUAUCUCAACUUCCCGTT against Fchsd1 the figure was 0.541; with CCUCUACAUCAGAGUAUGATT against Defb21, 2.22 (active); with GCUCAGAGAUUAUGGCAUCTT against Snrnp25, 0.687.
With GGAAAUGGAGAAAUAUGCATT against Plod3 the figure was -0.167; with CCGGGAAACCAACAAAUCATT against Rbmxl1, 2.19 (active); with GGACUUUGCCCUGGAUUCUTT against Cnot1, -0.216.
With GGAGCUAGAACUCAAUGAATT against Lingo1 the figure was 0.65; with GGGAAAGAUUCAUGUUACUTT against Mug2, -0.804; with CCAUGUGACAAAGCCUACCTT against Fam131b, 0.845.
As to GGCUUUAUCAGAUCCAACCTT against Tmem108, the z-score is 2.47 (active).
In the case of GCAUAUAACCGAGUUGAUUTT against Cdcp1, the z-score was 0.183.
With GGAAAGGCUGUUUCCUACCTT against Atox1 the figure was 1.05.
In the case of GGAACAUGACAUUUUUGUCTT against Smdt1, the z-score is -0.561.
With GCCAACAGUAACGGUAUUGTT against Patz1 the figure was -2.04 (active).
In the case of CCCUCAAUCUAACAGUGCATT against Dsg1b it was 0.75; in that of GGCUUCAAGCUAUUCAUGATT against Dgkb, 0.126; in that of CCAAGAUGGGUUCAUCUCUTT against Cabp5, 2.39 (active).
Consider GGUCUUCAAUUUCUUCAAATT against 4930430F08Rik, for which the z-score was 0.928.
